Results published in PubChem BioAssay (NCATS).
Results filed as inconclusive are left out. Calls of active or inactive are those of the source. The call rests on the fitted dose curve; in most records, active means well fitted curve in the direction sought with a large enough effect; inconclusive means small, poorly fitted or top-dose-only effect, or another doubt; inactive means no such curve, though single readings can be large; an effect the other way counts as inactive or inconclusive.

Legend:
[1] = molecular target: Tyrosine-protein phosphatase non-receptor type substrate 1 (Homo sapiens) + Leukocyte surface antigen CD47 (Homo sapiens) (UniProt P78324+Q08722); experiment: CD47-SIRPalpha protein protein interaction - Alpha assay qHTS validation (AID 1347059);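 further: bead proximity luminescence from CD47 binding SIRPalpha after compound preincubation with SIRPalpha; on the % scale 0 is the no-effect control and ±100 the full control effect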
How it was run: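 Soluble extracellular domains: Avi-tag biotinylated SIRPalpha (25 nM) preincubated 30 min RT with compound, then 6His-CD47 (12.5 nM) 30 min; Ni-NTA acceptor and streptavidin donor beads (10 ug/mL) 30 min, AlphaScreen read. PBS pH 7.4, 0.05% IGEPAL.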

[2] = molecular target: Parathyroid hormone/parathyroid hormone-related peptide receptor (Homo sapiens) (UniProt Q03431); experiment: qHTS for PTHR1 Agonists: Optimization Screen against the NCGC LOPAC library (AID 1347079);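 further: GloSensor cAMP luminescence in HEK-293 GP2 cells expressing human PTHR1 with IBMX; 0% is about no effect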
How it was run: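 Compounds were tested across a qHTS titration. PTHR1-expressing GP2 cells report cAMP rises via GloSensor luminescence after 1 hr compound exposure at 37C with IBMX present.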

[3] = qHTS of pediatric cancer cell lines to identify multiple opportunities for drug repurposing: Primary screen for TC32 cells (AID 1347089); further: on the % scale 0 is the no-effect control and ±100 the full control effect; nearly all actives have a fitted effect of over 60% in size
How it was run: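 Luminescent ATP read-out (CellTiter-Glo) of metabolically active TC32 cells after 48 h exposure. Concentration-response curves came from 11-point (MIPE, 0.78 nM–46 µM) or 8-point (NPC, 0.59 nM–46 µM) primary titrations; follow-up used 11 points.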

[4] = qHTS of pediatric cancer cell lines to identify multiple opportunities for drug repurposing: Primary screen for DAOY cells (AID 1347090); further: nearly all actives have a fitted effect of over 55% in size; further: potency means the concentration at half of the fitted maximal effect;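 on activity change, negative = cytotoxic: series mostly up to about 46 µM; plate controls were DMSO for no effect and bortezomib for full effect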
How it was run: (§1)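 Eight- or eleven-point concentration series, 48 h treatment at 37 degrees C in growth media; readout CellTiter-Glo luminescence. Potency and efficacy were taken from the concentration-response curves.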

[5] = qHTS of pediatric cancer cell lines to identify multiple opportunities for drug repurposing: Primary screen for A673 cells (AID 1347092); further: nearly all actives have a fitted effect of over 45% in size; further: potency means the concentration at half of the fitted maximal effect; on activity change, negative = cytotoxic: on the % scale 0 is the no-effect control and ±100 the full control effect
How it was run: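 Cell viability of A673 measured by CellTiter-Glo ATP luminescence after 48 hours compound exposure. Dilution series spanned 0.78 nM to 46 µM (MIPE, 11-point) or 0.59 nM to 46 µM (NPC, 8-point); bortezomib 2.3 uM positive control.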

[6] = qHTS of pediatric cancer cell lines to identify multiple opportunities for drug repurposing: Primary screen for SK-N-MC cells (AID 1347093);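 further: series mostly up to about 46 µM; plate controls were DMSO neutral control for no effect and bortezomib for full effect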
How it was run: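 Metabolically active cells were quantified by ATP-dependent luminescence (CellTiter-Glo, 15 min at room temperature) following 48 h treatment. Cells had been plated at 500-1,000 per well and settled for 5 h beforehand.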

[7] = qHTS of pediatric cancer cell lines to identify multiple opportunities for drug repurposing: Primary screen for BT-37 cells (AID 1347094); further: potency means the concentration at half of the fitted maximal effect;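 on activity change, negative = cytotoxic: series mostly up to about 57 µM; plate controls were DMSO for no effect and bortezomib for full effect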
How it was run: (§2)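 Viability was measured as metabolically active cells after 48 hours of treatment, read by CellTiter-Glo luminescence. Compounds were tested at multiple final concentrations, giving concentration-response curves.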

[8] = qHTS of pediatric cancer cell lines to identify multiple opportunities for drug repurposing: Primary screen for NB-EBc1 cells (AID 1347095); further: potency means the concentration at half of the fitted maximal effect;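 on activity change, negative = cytotoxic: plate controls were DMSO neutral control for no effect and bortezomib for full effect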
How it was run: as §2

[9] = qHTS of pediatric cancer cell lines to identify multiple opportunities for drug repurposing: Primary screen for U-2 OS cells (AID 1347096); further: nearly all actives have a fitted effect of over 50% in size; further: potency means the concentration at half of the fitted maximal effect;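 on activity change, negative = cytotoxic: plate controls were DMSO wells for no effect and bortezomib positive control wells for full effect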
How it was run: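 Cells (500-1,000/well) in growth media were settled 5 h at 37 degrees C, then given compounds for 48 h. Viability was read as CellTiter-Glo luminescence. Primary runs used MIPE at 11 points (0.78 nM-46 µM) and NPC at 8 points (0.59 nM-46 µM); follow-ups used 11 points.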

[10] = qHTS of pediatric cancer cell lines to identify multiple opportunities for drug repurposing: Primary screen for SJ-GBM2 cells (AID 1347091); further: potency means the concentration at half of the fitted maximal effect;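 on activity change, negative = cytotoxic: plate controls were DMSO neutral control for no effect and bortezomib for full effect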
How it was run: as §1

Parathyroid hormone/parathyroid hormone-related peptide receptor (Homo sapiens), sequence (Q03431 whole entry, looked up): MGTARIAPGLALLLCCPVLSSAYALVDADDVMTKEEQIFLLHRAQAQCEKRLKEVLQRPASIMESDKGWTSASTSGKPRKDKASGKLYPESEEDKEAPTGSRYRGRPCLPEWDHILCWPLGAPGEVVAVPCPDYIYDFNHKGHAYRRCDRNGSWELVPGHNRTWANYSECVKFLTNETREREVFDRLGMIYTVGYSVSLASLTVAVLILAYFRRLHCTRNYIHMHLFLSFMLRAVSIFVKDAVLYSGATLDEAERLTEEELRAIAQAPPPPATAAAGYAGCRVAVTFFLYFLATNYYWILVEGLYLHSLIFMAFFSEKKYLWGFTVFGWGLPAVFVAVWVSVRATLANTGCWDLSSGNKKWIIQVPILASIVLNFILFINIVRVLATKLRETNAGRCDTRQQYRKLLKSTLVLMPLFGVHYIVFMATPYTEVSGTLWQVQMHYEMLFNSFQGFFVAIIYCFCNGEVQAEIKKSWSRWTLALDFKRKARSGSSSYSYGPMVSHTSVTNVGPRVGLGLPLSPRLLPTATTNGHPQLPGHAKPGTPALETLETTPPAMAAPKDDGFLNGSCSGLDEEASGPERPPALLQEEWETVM
Tyrosine-protein phosphatase non-receptor type substrate 1 (Homo sapiens) + Leukocyte surface antigen CD47 (Homo sapiens), sequence (P78324 whole entry, looked up, the tested form may be a part): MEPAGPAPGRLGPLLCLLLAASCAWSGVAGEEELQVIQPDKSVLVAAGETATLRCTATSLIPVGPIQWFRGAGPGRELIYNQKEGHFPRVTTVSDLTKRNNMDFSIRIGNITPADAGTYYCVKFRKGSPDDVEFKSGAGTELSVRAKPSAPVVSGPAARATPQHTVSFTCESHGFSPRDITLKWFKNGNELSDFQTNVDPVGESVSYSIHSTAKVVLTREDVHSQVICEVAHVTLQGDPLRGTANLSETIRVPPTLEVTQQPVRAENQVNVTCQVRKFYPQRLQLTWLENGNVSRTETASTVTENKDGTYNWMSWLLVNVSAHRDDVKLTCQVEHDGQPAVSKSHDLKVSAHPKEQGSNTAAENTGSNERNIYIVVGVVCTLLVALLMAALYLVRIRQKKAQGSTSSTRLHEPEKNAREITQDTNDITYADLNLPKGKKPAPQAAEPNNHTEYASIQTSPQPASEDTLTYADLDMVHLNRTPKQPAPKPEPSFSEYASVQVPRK
Tyrosine-protein phosphatase non-receptor type substrate 1 (Homo sapiens) + Leukocyte surface antigen CD47 (Homo sapiens), sequence (Q08722 whole entry, looked up, the tested form may be a part): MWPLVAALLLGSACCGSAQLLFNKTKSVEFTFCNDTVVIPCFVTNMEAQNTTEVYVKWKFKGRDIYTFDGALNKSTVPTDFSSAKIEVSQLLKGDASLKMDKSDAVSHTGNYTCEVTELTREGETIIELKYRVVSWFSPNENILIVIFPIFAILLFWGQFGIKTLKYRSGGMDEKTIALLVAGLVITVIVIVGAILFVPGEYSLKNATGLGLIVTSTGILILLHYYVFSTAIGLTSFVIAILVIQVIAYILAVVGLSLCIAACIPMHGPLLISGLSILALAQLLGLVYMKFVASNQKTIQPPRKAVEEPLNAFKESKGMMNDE

C#CCN(C)Cc1ccccc1
inactive: outcome [1] | Potency [2] | Potency [3] | Potency [4] | Potency [5] | Potency [6] | Potency [7] | Potency [8] | Potency [9]

CC(=O)OCC(=O)[C@@]1(O)CC[C@H]2[C@@H]3CCC4=CC(=O)CC[C@]4(C)[C@H]3C(=O)C[C@@]21C
inactive: outcome [1] | Potency [2] | Potency [3] | Potency [10] | Potency [5] | Potency [7] | Potency [8] | Potency [9]

OCc1cc(C(O)CNCCCCCCOCCCCc2ccccc2)ccc1O (stereo unspecified)
inactive: outcome [1] | Potency [2] | Potency [3] | Potency [9]
active: Potency [5] 21.1 µM

NC(=O)c1ncn([C@@H]2O[C@H](CO)[C@@H](O)[C@H]2O)n1
inactive: outcome [1] | Potency [2] | Potency [3] | Potency [4] | Potency [10] | Potency [5] | Potency [6] | Potency [7] | Potency [9]

CC1=C(/C=C/C(C)=C/C=C/C(C)=C/C(=O)O)C(C)(C)CCC1
inactive: outcome [1] | Potency [2] | Potency [3] | Potency [4] | Potency [10] | Potency [5] | Potency [7] | Potency [8] | Potency [9]

C[C@]12C[C@H](O)[C@H]3[C@@H](CCC4=CC(=O)CC[C@@]43C)[C@@H]1CC[C@@H]2C(=O)CO
inactive: outcome [1] | Potency [2] | Potency [3] | Potency [4] | Potency [10] | Potency [5] | Potency [6] | Potency [8] | Potency [9]

CCN(CC)C(C)CN1c2ccccc2Sc2ccccc21 (stereo unspecified)
inactive: outcome [1] | Potency [2] | Potency [3] | Potency [4] | Potency [5] | Potency [6] | Potency [7] | Potency [8] | Potency [9]

N=c1c[n+](N2CCOCC2)[n-]o1
inactive: outcome [1] | Potency [2]

Cc1cc(C(C#N)c2ccc(Cl)cc2)c(Cl)cc1NC(=O)c1cc(I)cc(I)c1O (stereo unspecified)
inactive: Potency [3]

O=C1NC(=O)[C@@]2(CCOc3ccc(F)cc32)N1
inactive: outcome [1] | Potency [3] | Potency [4] | Potency [10] | Potency [5] | Potency [6] | Potency [7] | Potency [8] | Potency [9]

NCCNCCNCCNCCN
inactive: activity change, negative = cytotoxic [3] 6.7% [at 9.17 µM] | activity change, negative = cytotoxic [4] -7.74% [at 9.22 µM] | activity change, negative = cytotoxic [10] 0.237% [at 9.22 µM] | activity change, negative = cytotoxic [5] 0.711% [at 9.22 µM] | activity change, negative = cytotoxic [6] -17.1% [at 9.22 µM] | activity change, negative = cytotoxic [7] 7.77% [at 11.5 µM] | activity change, negative = cytotoxic [8] 2.04% [at 9.22 µM] | activity change, negative = cytotoxic [9] -3.22% [at 9.22 µM]

C[C@H]1O[C@@H](n2cc(F)c(=O)[nH]c2=O)[C@H](O)[C@@H]1O
active: Potency [8] 2.99 µM
inactive: outcome [1] | Potency [3] | Potency [4] | Potency [10] | Potency [5] | Potency [7] | Potency [9]

CC(C)(O)c1ccccc1CC[C@@H](SCC1(CC(=O)O)CC1)c1cccc(/C=C/c2ccc3ccc(Cl)cc3n2)c1
inactive: Potency [3] | Potency [4] | Potency [10] | Potency [5] | Potency [6] | Potency [7] | Potency [8] | Potency [9]

COCCOC(=O)C1=C(C)NC(C)=C(C(=O)OC/C=C/c2ccccc2)C1c1cccc([N+](=O)[O-])c1 (stereo unspecified)
inactive: Potency [2] | Potency [3] | Potency [4]

CNCCC(Oc1ccc(C(F)(F)F)cc1)c1ccccc1 (stereo unspecified)
inactive: Potency [2] | Potency [3] | Potency [8] | Potency [9]

NC1CCN(c2cccc(Cl)n2)CC1
inactive: Potency [2] | Potency [3] | Potency [4] | Potency [10] | Potency [5] | Potency [6] | Potency [7] | Potency [8] | Potency [9]

CCCCc1ncc(/C=C(\Cc2cccs2)C(=O)O)n1Cc1ccc(C(=O)O)cc1
inactive: outcome [1] | Potency [3] | Potency [4] | Potency [10] | Potency [5] | Potency [6] | Potency [7] | Potency [8] | Potency [9]

CCCCCCCCCCCCCCCC(=O)NCCO
inactive: Potency [2] | Potency [3] | Potency [4] | Potency [10] | Potency [5] | Potency [6] | Potency [7] | Potency [8] | Potency [9]

CN(C)CC[C@@H](c1ccc(Cl)cc1)c1ccccn1
inactive: Potency [2] | Potency [3] | Potency [4] | Potency [10] | Potency [5] | Potency [6] | Potency [7] | Potency [8] | Potency [9]

CN(C)CCCN1c2ccccc2Sc2ccc(Cl)cc21
inactive: Potency [2] | Potency [9]
active: Potency [5] 21.1 µM

CC(=O)c1ccc2c(c1)N(CCCN(C)C)c1ccccc1S2
inactive: outcome [1] | Potency [3] | Potency [4] | Potency [10] | Potency [6] | Potency [7] | Potency [8] | Potency [9]

CC(C)c1c(C(=O)Nc2ccccc2)c(-c2ccccc2)c(-c2ccc(F)cc2)n1CC[C@@H](O)C[C@@H](O)CC(=O)O
inactive: outcome [1]
active: Potency [4] 4.22 µM | Potency [10] 11.9 µM | Potency [5] 21.1 µM | Potency [7] 24.6 µM | Potency [9] 21.1 µM

CC(=O)NC(Cc1ccccc1)C(=O)O (stereo unspecified)
inactive: Potency [3] | Potency [4] | Potency [10] | Potency [5] | Potency [6] | Potency [7] | Potency [8] | Potency [9]

OCCN1CCN(CCCN2c3ccccc3Sc3ccc(Cl)cc32)CC1
active: Potency [10] 21.1 µM | Potency [5] 21.1 µM
inactive: Potency [2] | Potency [9]
